Assay in all cases: NCI-60 one-dose screen, 48 h (100 = growth as untreated, 0 = no growth, -100 = all killed)
The test system of one test is NCI-H226 lung. To be noted: 10 µM.
A further test has as its system NCI-H322M lung. To be noted: 10 µM.
Another test relates to HOP-62 NSCLC. To be noted: 10 µM.
Another test concerns NCI-H460 lung. To be noted: 10 µM.
The test system of the next test is NCI-H522 lung. The note with it: 10 µM.
In the next test the test system is COLO 205 colon. The note with it: 10 µM.
The subject of a further test is DU-145 prostate. To be noted: 10 µM.
A further test deals with K-562 leukemia. The note with it: 10 µM.
Another test concerns SF-539 CNS. To be noted: 10 µM.
The subject of another test is M14 melanoma. The note with it: 10 µM.
The test system of another test is HCT-15 colon. To be noted: 10 µM.
In another test the test system is HT29 colon. The note with it: 10 µM.
A further test concerns SNB-75 CNS. To be noted: 10 µM.
Another test deals with SNB-19 CNS. To be noted: 10 µM.
A further test has as its system LOX IMVI melanoma. To be noted: 10 µM.
The subject of a further test is MOLT-4 leukemia. The note with it: 10 µM.
In another test the test system is SR leukemia. To be noted: 10 µM.
The test system of another test is RPMI-8226 leukemia. The note with it: 10 µM.
The subject of a further test is SK-OV-3 ovarian. The note with it: 10 µM.
For the next test, the system named is MDA-MB-468 breast. The note with it: 10 µM unless noted.

This passage reports growth results from PubChem BioAssay (NCI).

Structures are written as SMILES. This is part of a sample that, as a whole, favours compounds with a hit. Of some 83,000 tested, about 20% had one in any assay.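 How to read the values: 0–100, growth inhibition (40 = 60% inhibited); 0, no net growth; -100 to 0, cell death (-40 = 40% of starting cells died; -100 = all dead).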 Unmarked numbers belong to inactive results. Activity calls are given as the source filed them. Rule for the calls: active = growth percent below 10; inactive = the rest.

In the case of `O=C(Nc1ccc(OCc2ccc(Cl)cc2)cc1)Nc1ccc(Cl)c(C(F)(F)F)c1`, the growth in the test on NCI-H226 lung was 6.46% (active); in the test with NCI-H322M lung, 25.9%; in the test on HOP-62 NSCLC, 19.5%; in the test with NCI-H460 lung, 7.92% (active); with NCI-H522 lung, -16.7% (active); in the test with COLO 205 colon, -80.6% (active). The growth in the test with DU-145 prostate is 26.6%; in the test on K-562 leukemia it was 7.62% (active); in the test on SF-539 CNS, 7.92% (active); in the test on M14 melanoma, 12.5%; in the test on HCT-15 colon, 9.07% (active); with HT29 colon, 8.31% (active). Moreover, the growth in the test with SNB-75 CNS was 28%; with SNB-19 CNS it was 11%; in the test with LOX IMVI melanoma, -72.5% (active); with MOLT-4 leukemia it was 9.92% (active); with SR leukemia, 2.46% (active); in the test on RPMI-8226 leukemia, -9.46% (active). In addition, the values for the growth in the test with SK-OV-3 ovarian and in the test on MDA-MB-468 breast were -18.9% (active) and -15.2% (active), respectively.
`O=C(Nc1ccc(OCc2ccc(F)cc2)cc1)Nc1ccc(Cl)c(C(F)(F)F)c1`: the growth in the test with NCI-H226 lung is 15%; with NCI-H322M lung it was 21.9%; in the test with HOP-62 NSCLC, 11.4%; with NCI-H460 lung it was 6.77% (active); in the test with NCI-H522 lung it was -20.8% (active); with COLO 205 colon, -79.2% (active). The growth was 31.6% with DU-145 prostate; 9.32% (active) in the test on K-562 leukemia; 8.73% (active) in the test with SF-539 CNS; 9.01% (active) with M14 melanoma; 7.42% (active) with HCT-15 colon; 11.9% in the test on HT29 colon. Moreover, the growth with SNB-75 CNS is 21%; with SNB-19 CNS, 18.3%; in the test on LOX IMVI melanoma it was -47.4% (active); in the test on MOLT-4 leukemia it was 6.64% (active); in the test on SR leukemia, -7.46% (active); with RPMI-8226 leukemia, -1.27% (active). Besides, the growth in the test on SK-OV-3 ovarian is -26.5% (active); with MDA-MB-468 breast, -8.31% (active).
For the compound `O=C(CSc1nc2ccccc2c(=O)n1-c1ccc(Cl)cc1)Nc1ccc(-c2nc3ccccc3[nH]2)cc1`, the growth in the test with NCI-H226 lung is 30.1%; in the test on NCI-H322M lung, 37.5%; in the test on HOP-62 NSCLC it was 5.56% (active); with NCI-H460 lung, -12.6% (active); with NCI-H522 lung, 15.9%; in the test with COLO 205 colon it was -12% (active). The growth in the test with DU-145 prostate was -8.05% (active); in the test with K-562 leukemia it was 2.71% (active); in the test on SF-539 CNS, -29.4% (active); in the test on M14 melanoma, -36.6% (active); with HCT-15 colon, -7.08% (active); in the test on HT29 colon, -38.9% (active). In addition, the growth with SNB-75 CNS is -39.1% (active); in the test on SNB-19 CNS it was 18.3%; with LOX IMVI melanoma, -88.2% (active); with MOLT-4 leukemia, -7.88% (active); with SR leukemia, -15.2% (active); in the test with RPMI-8226 leukemia, 22.4%. Also, the growth with SK-OV-3 ovarian was 94.2%; in the test on MDA-MB-468 breast it was -41.7% (active).
With `COc1cc(C2CC(c3ccc(Oc4ccc(Cl)cc4)cc3)=NN2c2nc(-c3ccc(Cl)cc3)c(C#N)c(N3CCOCC3)n2)cc(OC)c1OC` (configuration not stated), the growth is 90.4% with NCI-H226 lung; 98% with NCI-H322M lung; 98.9% with HOP-62 NSCLC; 107% in the test on NCI-H460 lung; 92.4% in the test on NCI-H522 lung; 101% in the test on COLO 205 colon. The growth is 106% in the test on DU-145 prostate; 97.5% in the test on K-562 leukemia; 95.7% with SF-539 CNS; 99% in the test with M14 melanoma; 95.7% in the test on HCT-15 colon; 106% with HT29 colon. The growth in the test on SNB-75 CNS was 78.3%; with SNB-19 CNS it was 102%; with LOX IMVI melanoma, 80.6%; in the test on MOLT-4 leukemia, 105%; in the test on SR leukemia, 88.5%; in the test with RPMI-8226 leukemia, 104%. For the same compound, the figures for the growth with SK-OV-3 ovarian and with MDA-MB-468 breast were 102% and 107%, respectively.
As for `O=C(CC(=O)Nc1ccc(Oc2ncnc3scc(Nc4n[nH]c(=S)s4)c23)cc1)Nc1ccc(Br)cc1`, the growth was 94.4% with NCI-H226 lung; 106% in the test with NCI-H322M lung; 99.8% with HOP-62 NSCLC; 107% with NCI-H460 lung; 89.6% in the test with NCI-H522 lung; 107% with COLO 205 colon. Also, the growth in the test on DU-145 prostate is 107%; in the test on K-562 leukemia it was 76.4%; with SF-539 CNS, 104%; in the test on M14 melanoma it was 98.1%; with HCT-15 colon it was 100%; in the test on HT29 colon, 112%. The growth in the test on SNB-75 CNS is 95.6%; in the test with SNB-19 CNS it was 99.9%; in the test on LOX IMVI melanoma it was 66.2%; in the test with MOLT-4 leukemia, 85.3%; with SR leukemia it was 87%; in the test on RPMI-8226 leukemia, 110%. In addition, the growth in the test with SK-OV-3 ovarian is 98.4%; in the test on MDA-MB-468 breast it was 120%.
Turning to `COc1cc(-c2ccc(N=Nc3c(O)c(C(=O)Nc4ccccc4OC)cc4ccccc34)c(OC)c2)ccc1N=Nc1c(O)c(C(=O)Nc2ccccc2OC)cc2ccccc12`, the growth with MDA-MB-468 breast was 95%.
Regarding `CC/C=C\C[C@H](O)C/C=C1/C(=O)C=C[C@@H]1C/C=C\CCCC(N)=O`, in the test with MDA-MB-468 breast, the growth is -33.1% (active).
As for `Cc1cc(N=C2NC(=O)/C(=C/c3cc(C(C)(C)C)c(O)c(C(C)(C)C)c3)S2)n[nH]1`, the growth in the test on NCI-H226 lung is 10.3%; in the test on NCI-H322M lung, 28.6%; with HOP-62 NSCLC it was 8.56% (active); in the test with NCI-H460 lung, 0.397% (active); with NCI-H522 lung, -26.1% (active); in the test on COLO 205 colon it was -9.38% (active). Moreover, the growth in the test on DU-145 prostate is 27.2%; with K-562 leukemia, 18.3%; in the test with SF-539 CNS it was 18.9%; in the test on M14 melanoma, 24.7%; in the test on HCT-15 colon, 6.98% (active); in the test on HT29 colon, 9.22% (active). Moreover, the growth in the test with SNB-75 CNS was 1.49% (active); with SNB-19 CNS, 21.1%; in the test with LOX IMVI melanoma, 1.11% (active); with MOLT-4 leukemia it was 11%; in the test with SR leukemia it was 12.2%; in the test on RPMI-8226 leukemia it was 1.11% (active). The growth was -27.9% (active) in the test on SK-OV-3 ovarian and -0.214% (active) in the test with MDA-MB-468 breast.
`O=C(Nc1ccc(OCC(=O)c2ccc(Cl)cc2)cc1)Nc1ccc(Cl)c(C(F)(F)F)c1`: the growth with NCI-H226 lung was 38%; in the test with NCI-H322M lung, 49.1%; in the test with HOP-62 NSCLC, 47.6%; in the test with NCI-H460 lung, 27.6%; in the test on NCI-H522 lung, -12.4% (active); in the test on COLO 205 colon it was -49.4% (active). Also, the growth with DU-145 prostate was 66.2%; in the test with K-562 leukemia, 65.3%; in the test with SF-539 CNS it was 47.3%; in the test on M14 melanoma, 33.9%; in the test on HCT-15 colon, 23.6%; in the test on HT29 colon it was 33.6%. Also, the growth with SNB-75 CNS was 51.5%; in the test with SNB-19 CNS, 21.3%; with LOX IMVI melanoma it was -37.8% (active); in the test on MOLT-4 leukemia, 45.3%; with SR leukemia, 39.5%; with RPMI-8226 leukemia, 12.2%. Also, the growth is 33% in the test on SK-OV-3 ovarian and 26% in the test on MDA-MB-468 breast.
